# Laboratory results taken from PubChem BioAssay.
# Values without a mark were called inactive. Activity calls are given as the source filed them. How the calls were made is not given here.
# Target: L-lactate dehydrogenase (Plasmodium falciparum (isolate CDC / Honduras)) (UniProt Q27743)
# Assay: PfLDH activity inhibition – cell lysate, 3D7 strain, counter-screen for P. falciparum growth inhibition project (AID 2304);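 further: 0% = vehicle and 100% = reference inhibitor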
# Settings: P. falciparum 3D7 crude extract, LDH APAD/NBT absorbance; at 2 µM; hits give high values
# Chain of L-lactate dehydrogenase (Plasmodium falciparum (isolate CDC / Honduras)) (Q27743 whole entry, looked up): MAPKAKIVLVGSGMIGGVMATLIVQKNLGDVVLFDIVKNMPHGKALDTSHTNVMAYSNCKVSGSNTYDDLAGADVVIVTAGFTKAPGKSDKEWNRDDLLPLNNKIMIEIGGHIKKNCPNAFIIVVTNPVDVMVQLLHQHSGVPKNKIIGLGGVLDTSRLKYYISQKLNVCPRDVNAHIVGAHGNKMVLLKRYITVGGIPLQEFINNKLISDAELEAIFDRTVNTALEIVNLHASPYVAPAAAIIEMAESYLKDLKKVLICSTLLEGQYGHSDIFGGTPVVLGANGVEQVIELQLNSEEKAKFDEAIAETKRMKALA
row,SMILES,inhibition
1,Cc1cccc2[nH]c(-c3ccc(-c4cccc(CN5CCC(CO)CC5)c4)s3)nc12,-8%
2,O=C(Nc1cccc(-c2nn3ccccc3c2-c2ccnc(Nc3cccc(N4CCCC4=O)c3)n2)c1)c1cc(F)ccc1F,3%
3,COc1ccc(NC(=O)Nc2nc(-c3ccc(Cl)c(C)c3)cs2)cc1N1CCN(C)CC1,0%
4,COc1c(C(=O)NC2CCN(Cc3ccccc3)C2)cnc2ccccc12 (stereo not given),-4%
5,COc1ccc(Cl)cc1NC(=O)Nc1ccc2c(c1)CCN(C1CCC1)CC2,-2%
6,OCCNc1nc(Nc2ccccc2)nc2ccccc12,5%
7,COc1ccc2c(Nc3ccc(N4CCN(C)CC4)cc3)cc(C)nc2c1,-2%
8,O=C(N[C@H]1CCN(Cc2ccc(OCCCN3CCCCC3)cc2)C1)c1cc(Cl)cc(Cl)c1,-1%
9,COc1ccc(CNCCc2cccs2)cc1-c1ccc(OC)c(S(=O)(=O)NCCN2CCCC2)c1,1%
10,COc1ccc(-c2ccc(NC(=O)c3cccc(C#N)c3)cc2)cc1CN1CCC(O)CC1,7%
11,NCc1cccc(-c2cccc(CNC3CCN(Cc4ccccc4)CC3)c2)c1,2%
12,CCc1nc2ccc(C(=O)OC)nc2n1Cc1ccc2oc(-c3ccccc3N)c(Br)c2c1,-2%
13,CO/C(=C\C=C\c1cc2cc(Cl)c(Cl)cc2[nH]1)C(=O)NCCN1CCCCC1,1%
14,CCCCCCNC(=O)C1Cc2c([nH]c3ccc(Br)cc23)C2(CCN(Cc3ccccc3)CC2)N1 (stereo not given),6%
15,O=c1[nH]c(NCCCCCN2CCC(c3c[nH]c4ccccc34)CC2)ncc1Cc1ccc(Cl)c(Cl)c1,-4%
16,CCn1c2ccccc2c2cc(C=NNc3cc(C)nc4ccccc34)ccc21,-2%
17,O=c1cc(NCCCN(Cc2cc3c(Cl)cc(Cl)cc3[nH]2)Cc2cc3c(Cl)cc(Cl)cc3[nH]2)[nH]c2ccccc12,-6%
18,CCc1cc(NC2CCN(C)CC2)nc(Nc2cccc(OC)c2)n1,-6%
19,CCCCOc1cc(CNCCCCCCNCc2cc(OCCCC)cc3ccccc23)c2ccccc2c1,-5%
20,O=C(O)c1ccc2nc(-c3ccccn3)c(-c3ccccn3)nc2c1,4%

row,SMILES,inhibition
1,Cc1cccc2[nH]c(-c3ccc(-c4ccc(NC(=O)C5CCN(C)CC5)cc4)cc3)nc12,1%
2,CCCc1cc(N2CCC(c3ccccc3)(N3CCCCC3)CC2)nc(Nc2ccc(OC)cc2)n1,1%
3,c1cncc(-c2cc(N3CCc4ccccc4C3)nc(-c3ccncc3)n2)c1,-5%
4,CN(C)C(CNC(=O)c1cc(-c2ccncc2)c(-c2ccc(NC(=O)Nc3ccccc3)cc2)o1)c1ccccc1 (stereo not given),4%
5,CN1CCCN(Cc2ccc(-c3cccc(NC(=O)c4ccc(Cl)cc4)c3)cc2)CC1,-4%
6,CN1CCN(CCCN(Cc2cccc(-c3ccc(CNCCc4ccccc4)cc3)c2)C(=O)c2cccs2)CC1,2%
7,CNC(=O)c1cnc(Nc2ccc(N3CCN(C)CC3)cc2)nc1Nc1ccccc1OC,2%
8,COc1ccc(NC(=O)/C=C/c2ccccc2Cl)cc1OCCN1CCC(c2nc3ccccc3[nH]2)CC1,-6%
9,COc1ccc2nccc(NCC3(O)CCC(NCc4ccc5c(n4)NC(=O)CS5)CC3)c2n1 (stereo not given),3%
10,c1ccn2c(-c3ncnc(NCc4ccc5c(c4)CCO5)n3)cnc2c1,0%
11,CCCCCCCCOc1c(OCC)cc(Cc2cnc(N)nc2N)cc1OCC,3%
12,Cc1ccc(NC(=O)NC2CCN(c3ccnc4cc(Cl)ccc34)CC2)cc1,-2%
13,Nc1c(C(=O)NCCCCN2CCN(c3nsc4ccccc34)CC2)sc2ccccc12,-5%
14,COc1ccc(NC(=O)Nc2ccc(C)c(-c3ccc(C(=O)Nc4ccncc4)cc3)c2)cc1,4%
15,Cc1cccc2[nH]c(-c3cccc(-c4ccc(CN5CCCC5CN)cc4)c3)nc12 (stereo not given),3%
16,COc1cccc(CN2CCCC(COC(c3ccc(F)cc3)c3ccc(F)cc3)C2)c1O (stereo not given),4%
17,COc1cc(Cc2cnc(N)nc2N)ccc1OCc1ccc(NC(C)=O)cc1,-6%
18,COc1ccc(C=NNc2ccnc3ccccc23)c2ccccc12,0%
19,Cc1ccc(CNC(=O)[C@H](CC(C)C)Nc2cc(C)nc(NCc3ccccc3C)n2)cc1,1%
20,O=C(Nc1ccc(Cn2nc(Cl)c(N3CCCNCC3)cc2=O)cc1)Nc1ccc(-c2ccccc2)cc1,1%

# Tested on: not listed separately
# Assay: inhibition of 3D7 malaria parasite growth – strain 3D7 (AID 2306);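 further: 0% = DMSO wells and 100% = chloroquine plus artemisinin control wells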
# Settings: P. falciparum 3D7 erythrocytic growth, LDH absorbance, 72 h; at 2 µM; hits give high values
row,SMILES,growth inhibition
1,Cc1cccc2[nH]c(-c3ccc(-c4cccc(CN5CCC(CO)CC5)c4)s3)nc12,99% (active)
2,O=C(Nc1cccc(-c2nn3ccccc3c2-c2ccnc(Nc3cccc(N4CCCC4=O)c3)n2)c1)c1cc(F)ccc1F,99% (active)
3,COc1ccc(NC(=O)Nc2nc(-c3ccc(Cl)c(C)c3)cs2)cc1N1CCN(C)CC1,99% (active)
4,COc1c(C(=O)NC2CCN(Cc3ccccc3)C2)cnc2ccccc12 (stereo not given),86% (active)
5,COc1ccc(Cl)cc1NC(=O)Nc1ccc2c(c1)CCN(C1CCC1)CC2,98% (active)
6,OCCNc1nc(Nc2ccccc2)nc2ccccc12,93% (active)
7,COc1ccc2c(Nc3ccc(N4CCN(C)CC4)cc3)cc(C)nc2c1,101% (active)
8,O=C(N[C@H]1CCN(Cc2ccc(OCCCN3CCCCC3)cc2)C1)c1cc(Cl)cc(Cl)c1,99% (active)
9,COc1ccc(CNCCc2cccs2)cc1-c1ccc(OC)c(S(=O)(=O)NCCN2CCCC2)c1,96% (active)
10,COc1ccc(-c2ccc(NC(=O)c3cccc(C#N)c3)cc2)cc1CN1CCC(O)CC1,101% (active)
11,NCc1cccc(-c2cccc(CNC3CCN(Cc4ccccc4)CC3)c2)c1,100% (active)
12,CCc1nc2ccc(C(=O)OC)nc2n1Cc1ccc2oc(-c3ccccc3N)c(Br)c2c1,93% (active)
13,CO/C(=C\C=C\c1cc2cc(Cl)c(Cl)cc2[nH]1)C(=O)NCCN1CCCCC1,81% (active)
14,CCCCCCNC(=O)C1Cc2c([nH]c3ccc(Br)cc23)C2(CCN(Cc3ccccc3)CC2)N1 (stereo not given),100% (active)
15,O=c1[nH]c(NCCCCCN2CCC(c3c[nH]c4ccccc34)CC2)ncc1Cc1ccc(Cl)c(Cl)c1,94% (active)
16,CCn1c2ccccc2c2cc(C=NNc3cc(C)nc4ccccc34)ccc21,102% (active)
17,O=c1cc(NCCCN(Cc2cc3c(Cl)cc(Cl)cc3[nH]2)Cc2cc3c(Cl)cc(Cl)cc3[nH]2)[nH]c2ccccc12,87% (active)
18,CCc1cc(NC2CCN(C)CC2)nc(Nc2cccc(OC)c2)n1,93% (active)
19,CCCCOc1cc(CNCCCCCCNCc2cc(OCCCC)cc3ccccc23)c2ccccc2c1,101% (active)
20,O=C(O)c1ccc2nc(-c3ccccn3)c(-c3ccccn3)nc2c1,97% (active)

row,SMILES,growth inhibition
1,Cc1cccc2[nH]c(-c3ccc(-c4ccc(NC(=O)C5CCN(C)CC5)cc4)cc3)nc12,100% (active)
2,CCCc1cc(N2CCC(c3ccccc3)(N3CCCCC3)CC2)nc(Nc2ccc(OC)cc2)n1,81% (active)
3,c1cncc(-c2cc(N3CCc4ccccc4C3)nc(-c3ccncc3)n2)c1,100% (active)
4,CN(C)C(CNC(=O)c1cc(-c2ccncc2)c(-c2ccc(NC(=O)Nc3ccccc3)cc2)o1)c1ccccc1 (stereo not given),101% (active)
5,CN1CCCN(Cc2ccc(-c3cccc(NC(=O)c4ccc(Cl)cc4)c3)cc2)CC1,98% (active)
6,CN1CCN(CCCN(Cc2cccc(-c3ccc(CNCCc4ccccc4)cc3)c2)C(=O)c2cccs2)CC1,101% (active)
7,CNC(=O)c1cnc(Nc2ccc(N3CCN(C)CC3)cc2)nc1Nc1ccccc1OC,100% (active)
8,COc1ccc(NC(=O)/C=C/c2ccccc2Cl)cc1OCCN1CCC(c2nc3ccccc3[nH]2)CC1,92% (active)
9,COc1ccc2nccc(NCC3(O)CCC(NCc4ccc5c(n4)NC(=O)CS5)CC3)c2n1 (stereo not given),100% (active)
10,c1ccn2c(-c3ncnc(NCc4ccc5c(c4)CCO5)n3)cnc2c1,86% (active)
11,CCCCCCCCOc1c(OCC)cc(Cc2cnc(N)nc2N)cc1OCC,80% (active)
12,Cc1ccc(NC(=O)NC2CCN(c3ccnc4cc(Cl)ccc34)CC2)cc1,101% (active)
13,Nc1c(C(=O)NCCCCN2CCN(c3nsc4ccccc34)CC2)sc2ccccc12,86% (active)
14,COc1ccc(NC(=O)Nc2ccc(C)c(-c3ccc(C(=O)Nc4ccncc4)cc3)c2)cc1,99% (active)
15,Cc1cccc2[nH]c(-c3cccc(-c4ccc(CN5CCCC5CN)cc4)c3)nc12 (stereo not given),101% (active)
16,COc1cccc(CN2CCCC(COC(c3ccc(F)cc3)c3ccc(F)cc3)C2)c1O (stereo not given),98% (active)
17,COc1cc(Cc2cnc(N)nc2N)ccc1OCc1ccc(NC(C)=O)cc1,98% (active)
18,COc1ccc(C=NNc2ccnc3ccccc23)c2ccccc12,102% (active)
19,Cc1ccc(CNC(=O)[C@H](CC(C)C)Nc2cc(C)nc(NCc3ccccc3C)n2)cc1,87% (active)
20,O=C(Nc1ccc(Cn2nc(Cl)c(N3CCCNCC3)cc2=O)cc1)Nc1ccc(-c2ccccc2)cc1,87% (active)
